This is a sample that favours compounds with a hit; in the whole collection about 2% have one here.
M4 antag: CHRM4 antagonism in calcium assay; P08173; CHO-hM4 cells, ACh EC80, Fluo-8 calcium fluorescence; inhibition, % at 3 µM; 360,000 compounds, 0.73% hits;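 active = inhibition above its plate's cutoff, the mean inhibition of sample wells plus 3 SD, cut at about 27% in these data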;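 note: 0% = acetylcholine EC80 with DMSO and 100% = DMSO without agonist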
Target sequence (P08173 whole entry, looked up): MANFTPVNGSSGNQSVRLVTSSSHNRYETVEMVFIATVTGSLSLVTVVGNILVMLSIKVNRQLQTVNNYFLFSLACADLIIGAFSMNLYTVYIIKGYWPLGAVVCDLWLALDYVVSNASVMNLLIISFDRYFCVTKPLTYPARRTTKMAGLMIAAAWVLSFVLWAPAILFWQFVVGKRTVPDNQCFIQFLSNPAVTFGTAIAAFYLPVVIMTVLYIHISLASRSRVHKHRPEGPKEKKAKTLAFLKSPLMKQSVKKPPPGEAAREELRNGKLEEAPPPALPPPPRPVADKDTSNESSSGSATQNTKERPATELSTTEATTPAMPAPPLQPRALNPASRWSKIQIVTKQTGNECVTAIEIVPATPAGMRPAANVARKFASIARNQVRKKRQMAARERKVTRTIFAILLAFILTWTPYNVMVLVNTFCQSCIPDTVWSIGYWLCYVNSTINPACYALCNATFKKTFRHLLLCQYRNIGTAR
CHO-K1 Ca ag: M1 agonist counterscreen hit in parental CHO-K1 cells; 360,000 compounds, 0.48% hits; Fluo-8 calcium fluorescence; scaled to maximal ATP response, vehicle zero; activation, % at 3 µM; in the data active = activation above about 15%;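 note: untransfected CHO-K1 host cells lacking M1 receptor as counterscreen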
M4 PAM: positive allosteric modulators of human muscarinic M4 receptor; CHO-K1 hM4/Gqi5, Fluo-8 calcium fluorescence, ACh EC20; 0% = ACh EC20, 100% = maximal ACh; activation, % at 3 µM; 360,000 compounds, 0.4% hits; AID 624126;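 active = activation above its plate's cutoff, the mean activation of sample wells plus 3 SD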
M4 ag: agonists of human muscarinic M4 receptor (CHRM4). CHO-K1 hM4/Gqi5, Fluo-8 calcium fluorescence; vehicle 0%, full acetylcholine response 100%. activation, % at 3 µM. 360,000 compounds, 0.14% hits;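 active = activation above the run mean over all test wells plus 3 SD, cut at about 32% in these data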;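 note: peak over basal fluorescence ratio per well then scaled between controls; 0% = DMSO wells and 100% = acetylcholine at EC100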
CHO-K1 Ca PAM: counter-screen for M1 PAMs: effect in parental CHO-K1 cells | ATP EC20, Fluo-8 calcium fluorescence; 0% at ATP EC20, 100% at ATP max | activation, % at 3 µM | 360,000 compounds, 0.02% hits | AID 602247;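 active = activation above the run cutoff, the mean activation of all test compounds plus 3 SD, cut at about 40% in these data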;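 note: peak over basal fluorescence ratio in a 140 s read after ATP addition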
CHO-K1 Ca antag: counter-screen for M1 antagonists: effect in parental CHO-K1 cells. 360,000 compounds, 0.6% hits. ATP-induced calcium, Fluo-8 fluorescence. inhibition, % at 3 µM;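 active = inhibition above a per-plate cutoff, the plate's mean sample inhibition plus 3 SD, cut at about 24% in these data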;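 note: 0% = DMSO plus EC80 ATP and 100% = DMSO alone without ATP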
Numbers without * were called inactive; . = no result given.

SMILES | M4 antag | CHO-K1 Ca ag | M4 PAM | M4 ag | CHO-K1 Ca PAM | CHO-K1 Ca antag
CC(C)(C)c1ccc(-n2nc(C#N)c(Cl)cc2=O)cc1 | 54* | 1 | -5 | 5 | -11 | 30*
COc1cc(CNCCc2c[nH]c3ccccc23)ccc1OCc1ccc(F)cc1 | 47* | 7 | -2 | 47* | 15 | 4
OCCN1CCN(CC/C=C2/c3ccccc3Sc3ccc(Cl)cc32)CC1 | 9 | 2 | -11 | 5 | 11 | 0
C/C=C/COC(=O)C1=C(C)NC(=O)NC1c1ccc2c(c1)OCO2 (stereo not drawn) | 9 | 1 | -7 | 0 | -6 | 25*
N#Cc1nc(-c2ccccc2F)oc1NCCc1ccccc1 | 27* | 1 | 7 | 0 | 12 | 8
Fc1ccc(CNc2ncnc3cc(Cl)ccc23)cc1 | -6 | 16* | -3 | 14 | 3 | 2
O=C(CO/N=C1\CCCc2nonc21)Nc1ccccc1Cl | 27* | 1 | 16 | 2 | 10 | -13
Cc1cccc(C(=O)NNC(=O)c2n[nH]c(=O)c3ccccc23)c1C | -7 | 0 | 3 | 0 | 12 | -17
COc1cccc(CNC(=O)C2Cc3cc(S(=O)(=O)N4CCCC4)ccc3N2C(C)=O)c1OC (stereo not drawn) | -2 | 0 | 17* | 1 | -24 | 13
OC(CC#CCN1CCOCC1)(c1ccccc1)c1ccccc1 | 9 | 0 | -3 | 2 | 5 | -2
CCCCCC#CCN1CCN(C23CC4CC(CC(C4)C2)C3)CC1 | 30* | 0 | -14 | 1 | 19 | -20
COc1ccc(NC(=O)C(=O)NCC2CCCN2S(=O)(=O)c2cc(C)ccc2C)cc1 (stereo not drawn) | -6 | 0 | -4 | 9 | 12 | 52*
O=C(O)c1ccc(-c2sc(Nc3ccccc3)n[n+]2-c2ccc(F)cc2)cc1 | -4 | 0 | 0 | -1 | 1 | 3
O=C(NCc1ccccc1Cl)c1ccc2c(=O)n(CCCN3CCCC3=O)c(=S)[nH]c2c1 | 2 | -1 | 7 | 1 | -8 | 30*
Nc1c2ccccc2nc2ccccc12 | -4 | 0 | 9 | 0 | -9 | -9
COc1c(Br)cc(Br)cc1/C=N/NC(=O)c1ccncc1 | 14 | 15* | -9 | 2 | 3 | 1
Cc1cc(NC(=O)Nc2ccccc2F)ccc1Br | 13 | 5 | -16 | 13 | -13 | 25*
COCCCN(C(=O)c1ccccc1)c1nc(-c2ccc(OC)cc2)cs1 | 10 | 1 | -4 | 0 | 14 | -2
Cc1ccc(Sc2c([N+](=O)[O-])c(C)nn2C)cc1 | 63* | 0 | -63 | 0 | -12 | -2
O=C(O)c1cc2c(s1)-c1ccccc1CC2 | 0 | 0 | -4 | 0 | 1 | -10
COc1ccc(S(=O)(=O)Nc2c(NC3CCCCC3)c3ccccc3oc2=O)cc1OC | -3 | 8 | -3 | 12 | 0 | -16
Cc1cccc(C(=O)NC(=S)Nc2ccccc2C(=O)O)c1 | 0 | -1 | 5 | 0 | -3 | 21
C=CCNC(=S)N1CCN(CCNC2=CC(=O)CC(C)(C)C2)CC1 | -2 | 0 | -6 | 1 | 7 | -3
O=C(CNC1CCCC1)Nc1ccc(N2CCCCCC2)cc1 | 2 | 8 | -13 | 7 | 13 | -2
Cc1ccc(N2C(=O)CC(n3ccnc3)C2=O)cc1C (stereo not drawn) | 0 | 0 | 3 | 1 | 10 | -2
COc1ccc(C2(c3ccc(OC)cc3)NC(=O)N(CC(=O)Nc3ccccc3)C2=O)cc1 | -8 | 15* | 4 | 6 | 14 | -6
COc1ccc(C(=O)NCC(c2ccco2)N2CCc3ccccc32)cc1 (stereo not drawn) | 1 | -1 | 0 | -2 | 18 | -11
C=CCn1c(O)c(C=Nc2ccccc2)sc1=S | -3 | -1 | -6 | 0 | -12 | 29*
COc1cc2c(cc1OC)C(c1ccc([N+](=O)[O-])cc1)N(C(C)=O)CC2 (stereo not drawn) | 5 | 16* | -4 | 2 | 16 | -3
Cc1ccc(C)c(NC(=O)C2CCCN2/C=C/C(=O)C(F)(F)F)c1 (stereo not drawn) | 10 | 0 | 3 | 1 | -6 | 26*

Source: PubChem (The Scripps Research Institute Molecular Screening Center)
